Data on 3 compounds can be found in PubChem BioAssay (EPA / NIEHS).

Values joined by “and” are separate entries in the source; they are usually repeats but may differ in a detail not shown here. Equal values may be shown once. Inconclusive results are not listed. Where a structure was tested more than once in an assay, its records may differ in their call. Active and inactive are the calls of the source. The calls were made as follows, unless noted: active = hit-call score of the fitted dose curve at least 0.9, where 1 is the maximum; inconclusive = response in the unintended direction; inactive = score below 0.9.

A short description of assay [1]: ATG_TAL_CIS: Attagene CIS-FACTORIAL HepG2 Assay for human TAL Basal Promoter (AID 2282966; active = hit-call score of the fitted dose curve at least 0.9, where 1 is the maximum; inactive = score below 0.9;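 also: background control endpoint measuring basal TAL promoter reporter mRNA not a specific factor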). To be noted: HepG2 Attagene cis-factorial TAL promoter reporter; actives raise or lower the signal. In outline: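 Steps: transfect HepG2 with multiple reporter transcription units; dose 24 h; isolate RNA, reverse-transcribe, PCR-amplify, label with 6-FAM, digest with HpaI; resolve by capillary electrophoresis. Bidirectional fitting against DMSO baseline.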

A short description of assay [2]: ATG_TGFb_CIS: Attagene CIS-FACTORIAL HepG2 Assay for human Transforming Growth Factor (TGF) (AID 2282967; active = hit-call score of the fitted dose curve at least 0.9, where 1 is the maximum; inactive = score below 0.9). To be noted: HepG2 Attagene CIS TGFb reporter, mRNA transcription; actives raise or lower the signal. In outline: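 Transient MRTU transfection of HepG2 (FuGene 6). Dose 24 h. TriZol RNA, oligo(dT) RT, PCR, 6-FAM primer extension, HpaI cut, CE. Bidirectional fit, DMSO = baseline.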

Assay [3] can be described thus: ATG_VDRE_CIS: Attagene CIS-FACTORIAL HepG2 Assay for human Vitamin D Receptor Element (VDRE) (AID 2282968; active = hit-call score of the fitted dose curve at least 0.9, where 1 is the maximum; inactive = score below 0.9). To be noted: HepG2 VDRE cis-reporter transcription, actives raise or lower the signal. In short, it runs like this: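 Cell-based multiplexed reporter format in human liver HepG2 cells, 24 h post-dose. Fluorescence from capillary electrophoresis of reporter cDNA gives the signal, with DMSO as negative control and baseline.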

Assay [4] concerns the target Nuclear receptor subfamily 1 group I member 3 (Homo sapiens) (UniProt Q14994). Nature of the assay: ATG_CAR_TRANS: Attagene TRANS-FACTORIAL HepG2 Assay for human Constitutive Androstane Receptor (CAR) (AID 2282969).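 Also: activators raise reporter mRNA above DMSO so AC50 marks induction.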 To be noted: HepG2 Attagene TRANS-FACTORIAL CAR reporter. In outline: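 HepG2 cells transiently transfected with GAL4-UAS reporter units; TRANS format reads activity of exogenous chimeric NR-Gal4 protein. After 24 h dosing, reporter mRNA quantified by RT-PCR, 6-FAM labelling and capillary electrophoresis; gain of signal fitted against DMSO.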

The target of assay [5] is Estrogen receptor (Homo sapiens) (UniProt P03372). Nature of the assay: ATG_ERa_TRANS: Attagene TRANS-FACTORIAL HepG2 Assay for human Estrogen Receptor alpha (ERa) (AID 2282970). To be noted: HepG2 Attagene TRANS ERa GAL4 reporter, mRNA. In short, it runs like this:
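Multiplexed cell-based reporter format in HepG2: chimeric ERa-Gal4 protein drives GAL4-UAS reporter transcription. Fluorescent reporter mRNA quantified by capillary electrophoresis 24 hours after dosing; endpoint fitted as signal gain against DMSO.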

Assay [6] has as its target Steroid hormone receptor ERR1 (Homo sapiens) (UniProt P11474). Nature of the assay: ATG_ERRa_TRANS: Attagene TRANS-FACTORIAL HepG2 Assay for human Estrogen-Related Receptor alpha (ERRa) (AID 2282971). To be noted: HepG2 Attagene TRANS reporter, ERRa transactivation. In short, it runs like this:
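Signal gain relative to DMSO for an ERRa-Gal4 chimeric receptor, read as reporter mRNA by RT-PCR/capillary electrophoresis. Human HepG2 liver cells, transient multiplex reporter transfection, 24 h chemical exposure.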

The nature of assay [7]: ATG_GAL4_TRANS: Attagene TRANS-FACTORIAL HepG2 Assay for GAL4 (Internal Marker) (AID 2282976). To be noted: HepG2 Attagene TRANS GAL4 internal marker reporter. In outline:
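Liver HepG2 line bearing multiplexed GAL4-UAS reporter constructs; 24 h chemical treatment. Transcripts were quantified as fluorescent fragments on capillary electrophoresis after RT-PCR and HpaI cut, with activity fitted upward from DMSO.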

Assay [8] has as its target Estrogen-related receptor gamma (Homo sapiens) (UniProt P62508). Nature of the assay: ATG_ERRg_TRANS: Attagene TRANS-FACTORIAL HepG2 Assay for human Estrogen-Related Receptor gamma (ERRg) (AID 2282977).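 Also: hits increase reporter signal over DMSO so potencies reflect activators.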 To be noted: HepG2 Attagene TRANS reporter, ERRg transactivation. In outline: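 HepG2 cells transiently transfected with multiplexed GAL4-UAS reporter units and chimeric NR-Gal4 constructs were exposed to test chemicals for 24 h. Reporter mRNA was measured by RT-PCR, 6-FAM primer extension, HpaI digestion and capillary electrophoresis; gain-of-signal versus DMSO.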

Assay [9] addresses Glucocorticoid receptor (Homo sapiens) (UniProt P04150). Nature of the assay: ATG_GR_TRANS: Attagene TRANS-FACTORIAL HepG2 Assay for human Glucocorticoid Receptor (GR) (AID 2282978).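 Also: activators score as hits since higher reporter transcript over DMSO is fitted.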 To be noted: HepG2 Attagene TRANS GR reporter, mRNA transcription. In outline: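 Fluorescent capillary-electrophoresis quantitation of reporter mRNA is the readout, taken 24 h after dosing human HepG2 cells carrying transiently transfected GAL4-UAS reporter units activated by chimeric NR-GAL4 fusions; activity scored as induction over DMSO.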

For assay [10], the target named is Bile acid receptor (Homo sapiens) (UniProt Q96RI1). As to the kind of experiment: ATG_FXR_TRANS: Attagene TRANS-FACTORIAL HepG2 Assay for Farnesoid X Receptor (FXR) (AID 2282979).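 Also: hits raise reporter mRNA above DMSO so AC50 marks FXR activation.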 To be noted: HepG2 Attagene TRANS FXR-GAL4 reporter transcription. In outline: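 After 24 h chemical treatment of transfected HepG2 cells, GAL4-UAS reporter transcripts driven by an exogenous FXR-GAL4 fusion were measured by RT-PCR and capillary electrophoresis. Increases over DMSO were fitted.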
Chain of Bile acid receptor (Homo sapiens) (Q96RI1 whole entry, looked up, the tested form may be a part): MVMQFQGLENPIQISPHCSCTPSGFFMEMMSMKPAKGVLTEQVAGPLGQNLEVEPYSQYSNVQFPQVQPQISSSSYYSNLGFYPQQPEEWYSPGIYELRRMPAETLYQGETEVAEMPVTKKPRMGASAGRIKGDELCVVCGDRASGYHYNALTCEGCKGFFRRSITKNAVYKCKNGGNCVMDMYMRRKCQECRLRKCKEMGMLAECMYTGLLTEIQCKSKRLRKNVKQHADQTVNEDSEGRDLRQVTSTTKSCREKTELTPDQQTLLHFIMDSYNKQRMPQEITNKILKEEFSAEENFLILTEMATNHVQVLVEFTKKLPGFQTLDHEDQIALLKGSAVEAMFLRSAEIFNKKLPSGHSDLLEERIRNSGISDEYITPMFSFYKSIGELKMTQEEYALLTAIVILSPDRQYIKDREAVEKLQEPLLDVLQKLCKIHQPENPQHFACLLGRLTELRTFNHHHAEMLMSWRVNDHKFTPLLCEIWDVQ

Assay [11] deals with Oxysterols receptor LXR-alpha (Homo sapiens) (UniProt Q13133). Nature of the assay: ATG_LXRa_TRANS: Attagene TRANS-FACTORIAL HepG2 Assay for human Liver X Receptor alpha (LXRa) (AID 2282980). To be noted: HepG2 Attagene TRANS reporter, LXRa transactivation. In short, it runs like this:
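In this multiplexed TRANS system, compounds act on HepG2 cells carrying GAL4-UAS reporter units and a receptor-GAL4 fusion for 24 h. Induced reporter RNA is amplified, fluorescently labelled and sized by capillary electrophoresis, with DMSO as baseline.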

Assay [12] deals with Oxysterols receptor LXR-beta (Homo sapiens) (UniProt P55055). Nature of the assay: ATG_LXRb_TRANS: Attagene TRANS-FACTORIAL HepG2 Assay for human Liver X Receptor beta (LXRb) (AID 2282981). To be noted: HepG2 Attagene TRANS GAL4-LXRb reporter, mRNA. In short, it runs like this:
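Gain-of-signal mRNA reporter endpoint, DMSO as negative control. Transiently transfected HepG2 cells carrying the NR-Gal4 chimera and GAL4-UAS reporter units were treated 24 h; transcripts quantified by RT-PCR and capillary electrophoresis fluorescence.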

Assay [13] has as its target Hepatocyte nuclear factor 4-alpha (Homo sapiens) (UniProt P41235). Nature of the assay: ATG_HNF4a_TRANS: Attagene TRANS-FACTORIAL HepG2 Assay for human Hepatocyte Nuclear Factor 4 alpha (HNF4a) (AID 2282982). To be noted: HepG2 HNF4a transactivation reporter, mRNA readout. In outline: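 Gain-of-signal mRNA induction, relative to DMSO vehicle, was read after 24 h compound treatment of HepG2 cells bearing transfected GAL4-UAS reporters. Detection used RT-PCR, 6-FAM primer extension and capillary electrophoresis.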

Assay [14] can be described thus: ATG_M_06_TRANS: Attagene TRANS-FACTORIAL HepG2 Assay for M06 Transcription Factor (Internal Marker) (AID 2282983). To be noted: HepG2 Attagene TRANS M06 internal marker reporter. In short, it runs like this:
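Internal-marker background readout from a multiplexed TRANS reporter system in HepG2; 24 h dosing; mRNA induction quantified by RT-PCR plus capillary electrophoresis fluorescence; DMSO as negative control and baseline.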

The nature of assay [15]: ATG_M_32_TRANS: Attagene TRANS-FACTORIAL HepG2 Assay for M32 Transcription Factor (Internal Marker) (AID 2282984). To be noted: HepG2 Attagene TRANS M32 internal marker reporter. In short, it runs like this:
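Capillary electrophoresis of 6-FAM-labelled reporter fragments gives the signal; data fitted for gain over DMSO negative control. Source: HepG2 cells bearing transient multiple reporter transcription units, 24 h exposure.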

In assay [16] the target is Nuclear receptor subfamily 4 group A member 2 (Homo sapiens) (UniProt P43354). Nature of the assay: ATG_NURR1_TRANS: Attagene TRANS-FACTORIAL HepG2 Assay for human Nuclear Receptor Related Protein 1 (NURR1) (AID 2282985). To be noted: HepG2 Attagene TRANS reporter, mRNA readout. In short, it runs like this:
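HepG2 / transient MRTU transfection / 24 h compound exposure / RT-PCR + CE fluorescence of reporter mRNA / gain-of-signal vs DMSO.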

The target of assay [17] is Transcriptional activator Myb (Homo sapiens) (UniProt P10242). Nature of the assay: ATG_Myb_CIS: Attagene CIS-FACTORIAL HepG2 Assay for human Myeloblastosis (Myb) Proto-Oncogene Transcription Factor (AID 2282986; active = hit-call score of the fitted dose curve at least 0.9, where 1 is the maximum; inactive = score below 0.9). To be noted: HepG2 Attagene CIS-FACTORIAL Myb reporter transcription; actives raise or lower the signal. In outline: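 Reporter transcript levels, quantified by fluorescent RT-PCR and capillary electrophoresis, serve as the read-out. Transfected HepG2 cells carrying cis-promoter reporter units are dosed for 24 hours, and curves are fitted bidirectionally against DMSO controls.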

Assay [18] addresses Nuclear respiratory factor 1 (Homo sapiens) (UniProt Q16656). Nature of the assay: ATG_NRF1_CIS: Attagene CIS-FACTORIAL HepG2 Assay for human Nuclear Respiratory Factor 1 (NRF1) Orphan Gene (AID 2282987; active = hit-call score of the fitted dose curve at least 0.9, where 1 is the maximum; inactive = score below 0.9). To be noted: HepG2 NRF1 cis-element reporter, Attagene multiplex; actives raise or lower the signal. In outline:
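Multiplexed cis-reporter assay, HepG2 cells, 24 h treatment. Total RNA → oligo(dT) RT → PCR with reporter-specific primers → 6-FAM primer extension → HpaI cut → CE. Bidirectional fit vs DMSO.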

Assay [19] has as its target X-box-binding protein 1 (Homo sapiens) (UniProt P17861). Nature of the assay: ATG_Xbp1_CIS: Attagene CIS-FACTORIAL HepG2 Assay for human X-box Binding Protein 1 (XBP1) (AID 2282972; active = hit-call score of the fitted dose curve at least 0.9, where 1 is the maximum; inactive = score below 0.9). To be noted: HepG2 XBP1 cis-element reporter, Attagene multiplex; actives raise or lower the signal. In outline:
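HepG2 cells transiently transfected with multiple cis-element reporter units report endogenous TF activity; 24 h exposure, then reporter mRNA measured by RT-PCR, 6-FAM labelling, HpaI digestion and capillary electrophoresis. Bidirectional fitting versus DMSO.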

Chain of Hepatocyte nuclear factor 4-alpha (Homo sapiens) (P41235 whole entry, looked up, the tested form may be a part): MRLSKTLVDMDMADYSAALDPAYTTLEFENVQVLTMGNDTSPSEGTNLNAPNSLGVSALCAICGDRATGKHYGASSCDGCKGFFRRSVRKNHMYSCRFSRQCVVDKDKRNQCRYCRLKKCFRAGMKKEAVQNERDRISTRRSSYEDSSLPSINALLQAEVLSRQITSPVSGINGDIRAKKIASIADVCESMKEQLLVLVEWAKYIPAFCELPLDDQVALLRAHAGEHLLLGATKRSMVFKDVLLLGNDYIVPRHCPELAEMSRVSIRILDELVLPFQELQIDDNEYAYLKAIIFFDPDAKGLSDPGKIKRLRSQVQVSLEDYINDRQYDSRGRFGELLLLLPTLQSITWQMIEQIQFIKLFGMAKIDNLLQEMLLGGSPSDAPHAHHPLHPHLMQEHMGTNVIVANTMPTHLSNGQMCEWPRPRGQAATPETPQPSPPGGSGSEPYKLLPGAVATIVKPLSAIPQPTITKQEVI
Chain of Oxysterols receptor LXR-alpha (Homo sapiens) (Q13133 whole entry, looked up, the tested form may be a part): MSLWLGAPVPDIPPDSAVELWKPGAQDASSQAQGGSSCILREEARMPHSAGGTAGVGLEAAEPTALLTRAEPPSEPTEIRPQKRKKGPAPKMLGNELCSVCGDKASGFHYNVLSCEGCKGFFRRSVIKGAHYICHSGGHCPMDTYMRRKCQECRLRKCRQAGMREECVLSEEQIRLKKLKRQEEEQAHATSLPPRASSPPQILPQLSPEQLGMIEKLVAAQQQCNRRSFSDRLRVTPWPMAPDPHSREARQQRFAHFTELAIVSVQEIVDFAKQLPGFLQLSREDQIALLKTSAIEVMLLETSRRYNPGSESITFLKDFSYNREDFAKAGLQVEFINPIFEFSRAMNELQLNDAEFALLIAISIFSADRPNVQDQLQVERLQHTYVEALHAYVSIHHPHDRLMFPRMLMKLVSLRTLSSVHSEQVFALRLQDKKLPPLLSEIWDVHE
Chain of Nuclear respiratory factor 1 (Homo sapiens) (Q16656 whole entry, looked up): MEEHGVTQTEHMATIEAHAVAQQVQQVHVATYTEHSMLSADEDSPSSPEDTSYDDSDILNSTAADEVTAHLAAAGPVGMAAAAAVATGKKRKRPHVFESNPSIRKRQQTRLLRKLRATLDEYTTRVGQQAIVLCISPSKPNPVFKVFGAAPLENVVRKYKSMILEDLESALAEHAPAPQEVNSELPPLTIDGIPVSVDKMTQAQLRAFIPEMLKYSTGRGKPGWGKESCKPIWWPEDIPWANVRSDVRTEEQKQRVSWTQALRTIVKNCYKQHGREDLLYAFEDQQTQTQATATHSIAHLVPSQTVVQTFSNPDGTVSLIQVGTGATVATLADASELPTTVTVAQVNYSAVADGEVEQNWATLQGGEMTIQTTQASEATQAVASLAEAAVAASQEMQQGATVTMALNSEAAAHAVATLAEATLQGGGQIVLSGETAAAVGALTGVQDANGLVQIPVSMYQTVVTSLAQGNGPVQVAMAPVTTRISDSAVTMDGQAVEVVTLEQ
Chain of X-box-binding protein 1 (Homo sapiens) (P17861 whole entry, looked up): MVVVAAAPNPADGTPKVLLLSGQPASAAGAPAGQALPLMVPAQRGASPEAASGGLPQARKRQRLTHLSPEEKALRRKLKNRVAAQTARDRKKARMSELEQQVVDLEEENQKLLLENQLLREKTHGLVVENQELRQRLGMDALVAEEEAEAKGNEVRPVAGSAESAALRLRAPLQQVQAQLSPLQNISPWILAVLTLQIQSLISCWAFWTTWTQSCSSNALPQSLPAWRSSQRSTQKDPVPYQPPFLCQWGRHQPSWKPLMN
Chain of Steroid hormone receptor ERR1 (Homo sapiens) (P11474 whole entry, looked up, the tested form may be a part): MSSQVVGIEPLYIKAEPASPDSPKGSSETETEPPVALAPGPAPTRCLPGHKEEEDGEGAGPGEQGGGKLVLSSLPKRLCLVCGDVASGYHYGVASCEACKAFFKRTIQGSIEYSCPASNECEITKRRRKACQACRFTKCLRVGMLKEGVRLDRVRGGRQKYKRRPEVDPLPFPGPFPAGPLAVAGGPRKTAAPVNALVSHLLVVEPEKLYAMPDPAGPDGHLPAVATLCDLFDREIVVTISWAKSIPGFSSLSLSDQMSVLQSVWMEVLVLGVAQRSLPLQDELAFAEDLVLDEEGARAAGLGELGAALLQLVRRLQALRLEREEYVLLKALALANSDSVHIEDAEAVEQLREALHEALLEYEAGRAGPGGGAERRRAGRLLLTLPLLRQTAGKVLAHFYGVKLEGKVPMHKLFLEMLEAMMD
Chain of Nuclear receptor subfamily 4 group A member 2 (Homo sapiens) (P43354 whole entry, looked up): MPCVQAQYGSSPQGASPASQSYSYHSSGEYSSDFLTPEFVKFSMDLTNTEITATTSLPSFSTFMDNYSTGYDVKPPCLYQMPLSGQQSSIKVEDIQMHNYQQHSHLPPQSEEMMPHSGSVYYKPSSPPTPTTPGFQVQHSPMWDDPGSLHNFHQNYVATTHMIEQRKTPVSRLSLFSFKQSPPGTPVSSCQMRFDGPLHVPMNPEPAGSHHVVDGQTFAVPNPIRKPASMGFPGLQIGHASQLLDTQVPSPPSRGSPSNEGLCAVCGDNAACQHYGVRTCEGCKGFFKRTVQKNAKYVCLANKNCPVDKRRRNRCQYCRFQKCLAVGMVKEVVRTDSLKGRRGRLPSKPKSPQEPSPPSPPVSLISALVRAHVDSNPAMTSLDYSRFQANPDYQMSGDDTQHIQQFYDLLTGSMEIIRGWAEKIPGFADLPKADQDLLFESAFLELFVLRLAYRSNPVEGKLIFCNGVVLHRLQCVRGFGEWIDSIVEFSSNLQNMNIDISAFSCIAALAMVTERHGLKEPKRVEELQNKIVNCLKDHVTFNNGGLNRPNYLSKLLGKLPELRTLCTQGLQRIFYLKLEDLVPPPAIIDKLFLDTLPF
Chain of Nuclear receptor subfamily 1 group I member 3 (Homo sapiens) (Q14994 whole entry, looked up, the tested form may be a part): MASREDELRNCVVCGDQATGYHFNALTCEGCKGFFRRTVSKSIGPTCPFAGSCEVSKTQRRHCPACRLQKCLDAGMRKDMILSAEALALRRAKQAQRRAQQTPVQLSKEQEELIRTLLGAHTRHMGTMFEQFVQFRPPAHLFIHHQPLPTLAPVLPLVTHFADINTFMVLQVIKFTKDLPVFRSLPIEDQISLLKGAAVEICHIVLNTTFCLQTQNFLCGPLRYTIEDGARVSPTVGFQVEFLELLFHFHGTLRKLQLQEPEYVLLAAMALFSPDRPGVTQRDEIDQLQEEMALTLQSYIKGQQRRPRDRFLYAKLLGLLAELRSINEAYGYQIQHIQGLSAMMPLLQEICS
Chain of Estrogen receptor (Homo sapiens) (P03372 whole entry, looked up, the tested form may be a part): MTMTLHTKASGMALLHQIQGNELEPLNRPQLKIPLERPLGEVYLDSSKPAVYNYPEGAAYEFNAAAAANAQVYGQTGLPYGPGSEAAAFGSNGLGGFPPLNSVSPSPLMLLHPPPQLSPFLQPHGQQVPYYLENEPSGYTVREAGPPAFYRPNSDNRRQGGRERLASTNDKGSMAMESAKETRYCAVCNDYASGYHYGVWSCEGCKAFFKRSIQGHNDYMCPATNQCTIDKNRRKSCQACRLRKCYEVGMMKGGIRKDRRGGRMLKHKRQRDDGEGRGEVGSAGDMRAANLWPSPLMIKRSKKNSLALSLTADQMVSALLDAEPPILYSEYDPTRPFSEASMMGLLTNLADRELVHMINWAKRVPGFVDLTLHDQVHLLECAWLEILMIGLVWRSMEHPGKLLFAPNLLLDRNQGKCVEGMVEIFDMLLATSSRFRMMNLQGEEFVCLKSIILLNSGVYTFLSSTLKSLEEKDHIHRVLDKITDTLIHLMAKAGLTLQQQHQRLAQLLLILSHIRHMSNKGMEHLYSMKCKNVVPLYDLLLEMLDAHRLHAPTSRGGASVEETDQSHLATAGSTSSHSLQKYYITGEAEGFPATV
Chain of Estrogen-related receptor gamma (Homo sapiens) (P62508 whole entry, looked up, the tested form may be a part): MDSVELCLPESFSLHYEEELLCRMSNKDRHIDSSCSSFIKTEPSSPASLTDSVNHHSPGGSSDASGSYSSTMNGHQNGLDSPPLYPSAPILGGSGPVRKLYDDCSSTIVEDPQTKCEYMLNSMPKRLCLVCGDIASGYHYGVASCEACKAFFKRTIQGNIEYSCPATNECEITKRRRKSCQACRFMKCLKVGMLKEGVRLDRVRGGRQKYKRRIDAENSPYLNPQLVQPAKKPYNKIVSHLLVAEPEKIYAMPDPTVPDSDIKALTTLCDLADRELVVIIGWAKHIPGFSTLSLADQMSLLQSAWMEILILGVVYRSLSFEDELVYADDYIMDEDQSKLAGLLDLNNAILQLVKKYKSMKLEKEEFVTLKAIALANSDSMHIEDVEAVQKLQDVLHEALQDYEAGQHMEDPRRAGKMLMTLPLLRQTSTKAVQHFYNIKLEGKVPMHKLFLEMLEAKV

For orientation: AC50 means the concentration at which the activity in the assay is half-maximal. As for `O=C(O)C(F)(F)OC(F)(F)C(F)(F)OC(F)(F)C(F)(F)OC(F)(F)C(F)(F)C(F)(F)C(F)(F)F`, the result in [1], in assay [2], in assay [4], in assay [5], in [6] and in [7] was inactive. The outcome in [8], in assay [9], in [10], in assay [11], in assay [12] and in assay [13] was inactive. Further, the call in assay [14], in assay [15], in assay [17] and in [18] was inactive. The AC50 in [3] is 13.1 µM (active) and 30 µM (active); in assay [5], 26 µM (active); in assay [10] it was 27 µM (active); in [13] it was 84.7 µM (active); in [16], 13.4 µM (active) and 16.6 µM (active).
For the compound `O=c1cc(-c2ccccc2)oc2ccc3ccccc3c12`, the outcome in assay [1], in assay [2], in [3], in assay [4], in [5] and in assay [19] was inactive. Further, the result in assay [8], in assay [11], in assay [12], in assay [13], in assay [15] and in assay [16] was inactive. The outcome in [17] and in assay [18] was inactive. Besides, in assay [5], the AC50 was 2.05 µM (active).
For `O=C(O)c1cccc(C(=O)O)n1`, the compound was called inactive in assay [1], in assay [2], in [3], in [4], in assay [5] and in assay [6]. Further, the compound was called inactive in assay [19], in assay [7], in [8], in [9], in [10] and in [14]. The outcome in assay [15], in assay [16], in assay [17] and in assay [18] was inactive.
